# Measured values published in PubChem BioAssay AID686979 (National Center for Advancing Translational Sciences (NCATS), 2013).
# Several values for one entry are separate records, joined by “and”; a condition that tells them apart may be missing. Equal values may be shown once. Screen size: about 420,000 compounds; about 50,000 (12%) were called active. A call without a number means that no potency is given here. Another 26% or so got no clear call; they are omitted. The sample holds actives, similar compounds and a random draw of the others, so the mix is not that of the screen. Calls come from the whole dose curve; as a rule, active = well fitted inhibition curve with a large enough effect; inconclusive = small, poorly fitted or top-dose-only effect; inactive = flat fitted curve, though single readings scatter.
# Assay: qHTS for Inhibitors of human tyrosyl-DNA phosphodiesterase 1 (TDP1): qHTS in cells in presence of CPT; note: nearly all actives have a fitted effect of over 55% in size
# Conditions: chicken DT40 Tdp1-/-;hTDP1 cells + 20 nM CPT, ATP luminescence, 48 h; series mostly up to 46.2 µM
# Outline: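 Cell growth measured by CellTiter-Glo luminescence after a minimum 48 h, 37 C compound exposure with 20 nM CPT in Tdp1-knockout DT40 cells stably expressing hTDP1, seeded 400/well; qHTS titration format.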
# Potency is the fitted concentration of half-maximal effect.
row,Structure (SMILES),Potency
1,COc1ccc(C(=O)COC(=O)CNC(=O)c2cccs2)cc1Br,inactive
2,COc1cccc(OC)c1C(=O)NC(=S)Nc1ccc(N2CCOCC2)c(Cl)c1,inactive
3,CCCc1nc2c([nH]1)C(c1cccnc1)C(C#N)=C(N)O2 (stereo unspecified),inactive
4,CCN(CC)S(=O)(=O)c1ccc(C)c(NC(=O)COc2ccc(Br)cc2Cl)c1,inactive
5,CC1=C(C/C=C(\C)CCCC(C)CCCC(C)CCCC(C)C)C(=O)c2ccccc2C1=O (stereo unspecified),inactive
6,N#C/C(=C\c1cccc(F)c1)c1nc(-c2cc3c(ccc4ccccc43)oc2=O)cs1,inactive
7,CCC1S/C(=N/N=C/c2ccco2)NC1=O (stereo unspecified),inactive
8,COc1ccc(S(=O)(=O)N2CCN(C(C)C(=O)Nc3ccc(C(C)C)cc3)CC2)cc1 (stereo unspecified),29.1 µM (active)
9,CCOC(=O)C(NC(=O)CC(C)C)(Nc1sc2c(c1C(N)=O)CCCC2)C(F)(F)F (stereo unspecified),inactive
10,COc1ccc(N2CCN(C(=S)Nc3ccc(S(N)(=O)=O)cc3)CC2)cc1,inactive
11,Cc1ccc(S(=O)(=O)c2c(COC(=O)c3cccc(Cl)c3)c(-c3ccccc3)nn2C)cc1,23.1 µM (active)
12,COc1ccc(NC(=O)CSc2nnc(-c3nnn(-c4ccc(F)cc4)c3C)o2)cc1,inactive
13,CCN(Cc1ccccc1)C(=O)Cc1ccc(OC)c(S(=O)(=O)N2CCOCC2)c1,inactive
14,CC(=O)N1CCc2cc(Br)cc(S(=O)(=O)CCC(=O)Nc3c(C)n(C)n(-c4ccccc4)c3=O)c21,inactive
15,Cc1cccc(N2CCN(C(=O)c3ccc(Nc4nc5ccccc5n5nnnc45)cc3)CC2)c1C,inactive
16,Cc1ccc(-c2csc(NC(=O)Cc3cccs3)n2)cc1C,inactive
17,Cc1ccc(-n2nc(C)c(C(=O)O)c2-n2cccc2)cc1,inactive
18,CCOc1ccc(CNC(=O)c2cc(=O)[nH]c3ccc(S(=O)(=O)N4CCCCC4)cc23)cc1,inactive
19,COC(=O)Cc1c(O)ccn(Cc2cccc(C(F)(F)F)c2)c1=O,inactive
20,Cc1cccc(N2C(=O)c3cccnc3C2=O)c1,inactive
21,Cc1ccc(C(=O)NCCc2nnc(SCC(=O)Nc3cccc(C(=O)O)c3)n2C)cc1,inactive
22,O=C1CCC/C=C\C[C@@H](CC(=O)N(CCO)Cc2ccccc2)C(=O)NCCO1,inactive
23,CC(=O)N1CCC2(CC1)CCN(c1ccncc1)CC2,inactive

row,Structure (SMILES),Potency
1,CC(CN1CCCCC1)c1ccccc1 (stereo unspecified),inactive
2,O=C(Nc1ccccn1)C1CCN(S(=O)(=O)c2ccccc2)CC1,inactive
3,CCOC(=O)CSc1nc(C)cc2c1C(=O)OC2,inactive
4,CCN(CC(=O)Nc1ccc(NC(C)=O)cc1)C(=O)C1CC(=O)N(Cc2ccc(C)cc2)C1 (stereo unspecified),inactive
5,COc1ccc(-c2c(C#N)cnc(C)c2C)c(O)c1OC,inactive
6,COc1cc2nc(N3CCCN(C)CC3)nc(NC(C)C)c2cc1OC,12.6 µM (active)
7,CCOc1ncccc1C(=O)NCCc1ccc(OC)cc1,18.4 µM (active)
8,CCc1nc(SCC(=O)Nc2ccccc2OC)n[nH]1,inactive
9,CC1(c2ccc(Cl)cc2Cl)NC(=O)N(CC(=O)Nc2cccnc2Cl)C1=O (stereo unspecified),inactive
10,CC(C)c1ccc(OCC(O)CN2CCN(c3ccccn3)CC2)cc1 (stereo unspecified),25.9 µM (active)
11,CCc1ccc(CN(C)C(=O)C2CCC(=O)N(Cc3cccc(OC)c3)C2)nc1 (stereo unspecified),inactive
12,O=C(Nc1sc2c(c1-c1nc3ccccc3[nH]1)CCCC2)C1CC1,inactive
13,CCN(CC)S(=O)(=O)c1ccc(N(C)Cc2cccc(OC)c2OC)nc1,23.1 µM (active)
14,Cc1ccc(OC(=O)c2ccccc2C(=O)OCC(F)(F)C(F)F)cc1,inactive
15,COc1ccc(C=Nc2cccc3ncccc23)cc1,inactive
16,O=C(COc1ccccc1)N1CCc2ccccc2C1,inactive
17,CCOC(=O)C1CCN(C(=O)Nc2cccc(OC)c2)CC1,inactive
18,Cc1nn(CCOc2ccc(Br)cc2)c(C)c1[N+](=O)[O-],inactive
19,O=C1NC(c2ccccc2)CCC1(Cl)Cl (stereo unspecified),inactive
20,Cc1ccc(C(=O)N/C(=C/c2cccnc2)C(=O)O)cc1,inactive
21,CC1CCN(C(=O)C2CCN(S(=O)(=O)N3CCC4(CC3)OCCO4)CC2)CC1,inactive
22,CC(=O)N1CCN(c2cccc(C)c2C)CC1,inactive
23,COC(=O)CSc1snnc1-c1ccc(Cl)c(Cl)c1,inactive

row,Structure (SMILES),Potency
1,O=C(Nc1nnc(Cc2ccccc2)s1)c1cnccn1,inactive
2,Cc1ccc(-c2csc(-c3c[nH]c4ccccc34)n2)cc1,16.4 µM (active)
3,Cn1c(Cc2cccc3ccccc23)nnc1SCC(=O)N1CCN(c2cccc(Cl)c2)CC1,23.1 µM (active)
4,O=C(Nc1ncccc1O)c1ccc(S(=O)(=O)N2CCCC2)cc1,14.6 µM (active)
5,CN(CC(=O)NCCc1ccc(S(N)(=O)=O)cc1)CC(=O)Nc1ccc(Cl)cc1,inactive
6,CCOc1ccc(C(=O)c2cn(Cc3ccccc3OC)c3ccc(F)cc3c2=O)cc1,16.4 µM (active)
7,Cc1ccnc(NS(=O)(=O)c2ccc(NC(=O)c3oc4ccc(F)cc4c3C)cc2)n1,inactive
8,Cc1cc2nc(C(F)(F)F)cc(-c3cccs3)n2n1,inactive
9,O=C(CCc1ccccc1)NNC(=O)c1ccc(Br)cc1,inactive
10,Cc1cccc(NC(=O)C2CCCN2S(=O)(=O)c2cccc3nsnc23)c1C (stereo unspecified),inactive
11,Clc1ccc2nc(CSc3ccccc3)cn2c1,inactive
12,CCOc1cc2[nH]c(=O)n(Cc3ccc(C(=O)NCCN(CC)CC)cc3)c(=O)c2cc1OCC,inactive
13,Cn1ncc2c(N3CCCCC3)nc(NCCCO)nc21,inactive
14,CCNC(=O)N1CCN(S(=O)(=O)c2ccc3c(c2)OCCCO3)CC1,inactive
15,CN(CCc1ccccc1)C(=O)c1cccc(NC(=O)Cc2cccc(NC(=O)C3CCCN(C(=O)C4CCC4)C3)c2)c1 (stereo unspecified),18.4 µM (active)
16,CC(=O)Nc1ccc(NC(=O)CSc2nnnn2-c2ccccc2F)cc1,inactive
17,Cc1ccc(S(=O)(=O)n2cccc2CO)cc1,inactive
18,Brc1c(CSc2nncc3ccccc23)nc2ccccn12,inactive
19,CC(=O)c1c(C)[nH]c(C(=O)Nc2cc(S(=O)(=O)N(C)C)ccc2C)c1C,inactive
20,CN(c1ccccc1)S(=O)(=O)c1ccc(C(=O)N2CCN(c3ccccc3Cl)CC2)cc1,23.1 µM (active)
21,C[C@@H]1CN([C@@H](C)CO)C(=O)c2cc(Br)cnc2O[C@@H]1CN(C)C(=O)C1CCCCC1,inactive
22,O=C(Cn1nc(C(=O)O)c2ccccc2c1=O)Nc1ccc(F)cc1,inactive
23,CNC(=S)NNC(=O)c1cccn(Cc2ccccc2)c1=O,inactive

row,Structure (SMILES),Potency
1,COC(=O)c1cc(NC(=O)CCc2c(C)nc3c4c(C)cc(C)nc4nn3c2C)cc(C(=O)OC)c1,inactive
2,Cc1cccc(NC(=O)CSc2nc3c(oc4ccccc43)c(=O)n2-c2ccc(F)cc2)c1,inactive
3,CCc1ccc(CNC(=O)C2CCN(c3nnc(C)c4c(C)n(-c5ccc(C)cc5)nc34)CC2)cc1,5.17 µM (active) and 16.4 µM (active)
4,CCOC(=O)C1C(c2ccc(OC)c(OC)c2)c2c([nH][nH]c2=O)CC1(C)O (stereo unspecified),inactive
5,CCSc1ncc(Cl)c(C(=O)Nc2c(C(=O)c3ccccc3)oc3ccccc23)n1,inactive
6,COc1cccc(OCC(=O)NNC(=O)c2cnccn2)c1,inactive
7,COc1ccc(S(=O)(=O)N2CCN(CC(=O)N3c4ccccc4CC3C)CC2)cc1OC (stereo unspecified),inactive
8,Cc1cc([N+](=O)[O-])c(=O)[nH]c1C,inactive
9,O=C(NCc1ccccc1)C1c2ccccc2OCC(=O)N1C1CC1 (stereo unspecified),inactive
10,CC(=O)Nc1ccc(S(=O)(=O)NCC2CCC(C(=O)NCCc3ccccc3)CC2)cc1 (stereo unspecified),inactive
11,Cc1cc(C)cc(NC(=O)Cn2c(=O)c3ccccc3n3nncc23)c1,inactive
12,O=S1(=O)CSCS(=O)(=O)C1,inactive
13,COc1ccccc1CCCNC(=O)C1CCC(=O)N(CCN2CCOCC2)C1 (stereo unspecified),inactive
14,O=C(c1cn(-c2ccccc2)nc1-c1cccnc1)N1CCN(S(=O)(=O)c2ccccc2F)CC1,inactive
15,CC1(C)Cc2nc3sc4c(SCC(=O)NC(c5ccccc5)c5ccccc5)ncnc4c3cc2CO1,8.2 µM (active)
16,COc1ccccc1NC(=O)CCN1CCN(c2ccc(Cl)cc2)CC1,14.6 µM (active)
17,NC(=O)C1CCN(C(=O)COc2cccc3cccnc23)CC1,inactive
18,COc1ccc(C(=O)OCc2cc(=O)n3ccsc3n2)cc1F,inactive
19,CC(C)(C)OC(=O)C1=C(CO)CS[C@@H]2[C@H](NC(=O)Cc3ccccc3)C(=O)N12,inactive
20,COc1ccc(N2C(=O)CC(N3CCC(C(N)=O)CC3)C2=O)cc1 (stereo unspecified),inactive
21,COc1cc(CC(=O)Nc2nc(-c3ccc(F)c(F)c3)cs2)cc(OC)c1OC,7.31 µM (active)
22,COCc1[nH]nc2c1C(C1C=CCCC1)C(C#N)=C(N)O2 (stereo unspecified),13 µM (active)
23,O=C(CCc1ccccc1)Nc1nn[nH]n1,inactive

row,Structure (SMILES),Potency
1,CC(=O)c1cccc(OCC(=O)OCC(=O)Nc2cc(S(=O)(=O)N3CCCCC3)ccc2C)c1,inactive
2,CCCCn1c(N)c(N(CCC(C)C)C(=O)COC(=O)c2ccc(CC)cc2)c(=O)[nH]c1=O,inactive
3,CCOc1ccc(C(C)=O)cc1COC(=O)CNC(=O)c1cccs1,inactive
4,CCOC(=O)c1ccc(COC(=O)CCc2nc(-c3ccccc3)c(-c3ccccc3)o2)cc1,inactive
5,CCNCc1cc2cc(C)ccc2[nH]c1=O,18.4 µM (active)
6,Cc1nc(-c2ccc(F)cc2)c(CC(=O)Nc2cccc(S(=O)(=O)N3CCOCC3)c2)s1,inactive
7,O=C(CN1CCCC1)N1CCN(c2ccccc2)CC1,inactive
8,O=C(Nc1c2c(nc3ccccc13)CCCC2)c1ccccc1Br,inactive
9,CCc1nnc(NS(=O)(=O)c2ccc(NS(=O)(=O)c3ccccc3)cc2)s1,inactive
10,CC1CCCCN1S(=O)(=O)c1ccc(C(=O)Nc2nnc(-c3cccs3)o2)cc1 (stereo unspecified),6.51 µM (active)
11,C=CCO/N=C(\C)c1c(O)c(C)c(-c2ccccc2)n(-c2ccccc2)c1=O,inactive
12,c1ccc(Cc2ccc(OCCn3ccnc3)cc2)cc1,20.6 µM (active)
13,O=C(Cn1nc([N+](=O)[O-])nc1Br)NC1CCCCC1,inactive
14,CCOC(=O)c1cc2c(=O)n3ccccc3nc2n(CCCOC)c1=NC(=O)C(C)(C)Oc1ccc(Cl)cc1,inactive
15,CC(=O)N1CCOc2ccc(S(=O)(=O)N3CCC(C(=O)Nc4ccccc4F)CC3)cc21,inactive
16,COc1ccc(-c2nc(CN3CCC(C(=O)NCc4ccccc4)CC3)c(C)o2)cc1OC,inactive
17,COC(=O)COc1ccc(S(=O)(=O)Nc2ccc(NC(C)=O)cc2)cc1,inactive
18,CCCCc1ccc(S(=O)(=O)NC(=O)C2(C)CCN2C(=O)c2c(C)noc2C)cc1 (stereo unspecified),inactive
19,CCN1CCN(c2ccc(/C=C/c3ccnc4ccccc34)cc2)CC1,11.2 µM (active)
